# Data: the supplement of paper PMC6555819
# Legend:
# Experiment in all cases: PBM binding z-score (relative to random genomic background probes); higher = stronger binding; sequences stand for … in GC…GCGATTGACAGCGTAGAATGAAGG
# [1] = system: RARb homodimer (NR concentration 270 nM)
# How it was run: (§1)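 Antibodies against each partner of ligand-free nuclear receptor dimers (one per run) detected binding on custom Agilent 4×180K protein-binding microarrays after 1 h incubation. The double-stranded probes had 34-nt variable regions carrying direct-repeat seeds, single-nucleotide variants, half-site ablations and random human genomic background sequences. Binding z-scores, from regression-normalized fluorescence, use the random background probes as reference.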
# [2] = system: RARg:RXRa (NR concentration 270 nM, RXRa partner concentration 90 nM)
# How it was run: as §1
# [3] = system: RARg homodimer (NR concentration 270 nM)
# How it was run: as §1
# [4] = system: RXRa DBDmut IVT, anti-RXR (DBD mutation: RXRa K156A/R161A, NR concentration 90 nM)
# How it was run: as §1
# [5] = system: RXRa homodimer (NR concentration 180 nM)
# How it was run: as §1
# [6] = system: THRa:RXRa (NR concentration 90 nM, RXRa partner concentration 90 nM)
# How it was run: as §1
# [7] = system: THRa homodimer (NR concentration 90 nM)
# How it was run: as §1
# [8] = system: VDR homodimer (NR concentration 270 nM)
# How it was run: as §1
Sequence,PBM binding z-score [1],PBM binding z-score [2],PBM binding z-score [3],PBM binding z-score [4],PBM binding z-score [5],PBM binding z-score [6],PBM binding z-score [7],PBM binding z-score [8]
CGTCCAAGGTCACAGGTCAGTGAAGAGATGACGG,5.03,6.75,7.51,3.42,7.67,4.36,3.28,2.75
GCTAGCAGGCCATTTAGGTCACTCAATGACGGGC,2.27,1.47,1.75,0.101,1,2.79,1.71,0.244
GCTGGTAGATCAAGGTTAAGAAAGACTAAGCTAA,0.171,0.216,0.368,-0.116,0.692,1.36,-0.209,-0.133
ATATGTGGGTTAGCTGGGGTCATTCAGACTAGGC,3.54,3.97,2.93,2.16,5.59,5,3.84,5.73
CCCGCTAGGTCAATGGTCAGCTAAAGCAGCTCGC,3.03,3.62,4.76,1.28,2.37,2.27,0.886,-0.00101
TCGAGTAGGTTAGTCGGGGTATTCAGCCAACATA,-0.161,-0.227,-0.435,0.0822,-0.0938,1.71,-0.175,-0.161
CGAACTAGGTCTTTGACAGGACAGTGAATAGTAA,0.139,0.112,0.193,0.262,-0.252,0.309,-0.0353,-0.305
CGTACTGGGCCATCAGGTCATTGATATCAACGTT,2.7,2.08,2.17,0.587,1.44,3.17,3.18,1.98
CCTACTGGTCCAAAAAGGTCATTGATGCCGATAA,4.58,4.42,4.17,1.56,4.74,3.35,1.18,3.81
TCATAAAGGTAATACAGGTGAAAGTCGGCATCTA,1.09,1.3,0.722,1.78,1.67,1.7,0.207,0.435
GCGTCTGGGGCATCAGCAGGTTACCATAACTTAA,0.953,0.859,0.544,0.254,0.243,1.06,-0.103,-0.379
GCGATTAGTTGAAAGGGCAACCGAATGATTCTCG,1.82,1.14,1,0.582,1.27,0.405,-0.273,0.184
TCTTGTAGATCAGCAGGTTAAGAATGCTGGCCAA,0.138,-0.0809,-0.427,0.415,0.165,0.0436,-0.197,-0.438
AGAATGAGGTTACCAACGATCAGGGAAACGCTTG,0.885,1.97,1.6,1.08,2.45,2.75,0.794,0.331
TCTAGTTGGTCAAAGGTAACACACTCGAAATGCG,1.51,1.97,1.45,1.33,2.42,1.46,0.935,0.995
CCGACTGGGGCATAACGTTACCATAAGCCAGCCC,-0.131,-0.0174,0.122,-0.083,-0.0796,-0.497,-0.431,-0.0002
ATATATAGGTTAGCTGGGGTCATTCAGACTAGGC,3.92,4.47,3.4,2.09,5.55,5.15,3.63,5.64
CAAACTAGGTCAAGGTCCAAGTCGGTTTGTGCCA,3.59,3.87,5.33,1.76,3,3.18,1.67,1.7
TCTAGCAGGCCAGAGGGTGACTCAAGAGGTACGG,0.225,0.176,-0.109,-0.237,0.486,-0.0515,-0.795,-0.534

Sequence,PBM binding z-score [1],PBM binding z-score [2],PBM binding z-score [3],PBM binding z-score [4],PBM binding z-score [5],PBM binding z-score [6],PBM binding z-score [7],PBM binding z-score [8]
ACTATTAGTTGACTTAGGGCAATCGATACGACGC,0.586,0.781,0.924,0.592,0.921,1.31,0.18,0.448
CCGACTGGGGCAGAAAGGTAACCATACCATCCGG,0.454,0.234,0.586,-1.12,0.166,0.0799,-0.606,-0.291
ATATGTAGGGTAGCTGGGGTCATTCAGACTAGGC,3.6,3.62,2.23,1.78,5.16,4.74,3.57,4.92
AATCGGAGGACAAAGGTCAGAGCTACGCCAGTGA,4.37,5.79,4.98,0.662,4.98,3.55,0.579,1.36
TCTTGTAGATCAGCAGGAGGTTAAGAAAGATCGA,0.33,0.611,0.176,0.327,0.81,0.885,-0.878,-0.496
CCTACTGTGCCAAAAAGGTCATTGATGCCGATAA,4.41,4.52,3.97,1.73,4.42,3.26,1.48,3.38
CGTCCAAGGTCAGCAGGTCAGTGATAGCGACGTG,5.02,6.25,7.22,2.59,5.26,3.84,2.31,1.75
CCTTACGGGTTACGAGGTTATAGCACGACGAGCG,1.24,2.31,1.43,-0.0539,2.99,2.23,0.638,0.469
AGAATGCGGTTAAGATCAGGGAAACAGAATACAT,-0.126,0.0483,0.299,-0.536,-0.0604,0.164,-0.363,-0.162
ATCTCTAGGTAAAAGTGCAGTGAATCCCGAGGAT,0.183,0.363,0.23,-0.0923,0.454,0.235,-0.373,0.138
CCTAGTTGGACAAGGTCACACACGCTATAGGTAC,4.19,4.24,4.16,1.75,4.4,3.93,3.3,3.14
AGTATTAGTTGACTTAGGGCAACCGATACGACGC,1.29,0.595,1.02,0.0389,0.49,1.53,0.518,0.538
CCGACTGGGGCAAACGTTACCATACTCAGTACGA,0.0694,0.309,0.456,0.618,0.251,-0.227,-0.206,-0.371
CCTACTGCGCCATTCAGAGGTCATTGATCATATG,3.92,3.36,2.53,1.73,3.92,3.37,2.07,3.47
ATCTCTAGGTAACCAAGTTCAGTGATTGCCGAAC,1.45,0.546,0.823,1.02,0.505,1.44,0.949,2.76
ATCTCTAGGTAACAAGTTCGGTGAAAGAGAGGAC,1.21,0.788,0.885,0.327,0.444,1.48,0.922,1.22
ATCTCTAGGTAAAGATATTTCAGTGAATGCAAAT,-0.275,0.202,0.289,-0.0383,0.125,0.524,0.252,-0.0481
CGTGAAAGTTCAAGGTAACGTAACAGAAAGCAGC,3.23,5.05,5.85,4.44,4.04,3.07,0.878,3.01
CAGCCTAGGACAGGGCCAGTATAGGAGGAACGTT,-0.1,-0.205,0.0959,-0.669,-0.283,0.127,-0.164,-0.467

Sequence,PBM binding z-score [1],PBM binding z-score [2],PBM binding z-score [3],PBM binding z-score [4],PBM binding z-score [5],PBM binding z-score [6],PBM binding z-score [7],PBM binding z-score [8]
CCGACTGGGGCAAGGGTTACCATACTCAGTACGA,1.16,1.49,1.3,-0.851,1.71,0.704,-0.463,0.0843
CAAACTAGTTCACGAAAGGTCAAAGTCGAATGAC,5.1,6.68,6.48,3.07,7.49,4.5,1.16,4.41
TGAATGAGGTTAAAGATCAGGGAACGTGGCGTCG,0.677,2.23,1.12,1.61,3.81,2.5,0.44,0.484
GGAACGAGGGCAAAGTTAATAGCATCTGTCGACG,1.24,1.77,1.99,2.78,1.55,1.27,-0.176,1.31
TCTTGTAGATCCACAGGAGGTTAAGAAAGATCGA,0.545,0.509,0.319,0.48,0.994,0.962,0.0268,-0.139
CATAAAGGGTCAGCTAGGCCAGAGTAGGGACGGC,4.09,5.41,6.23,1.52,4.42,2.65,0.204,0.783
AGTCAAAGTTAATCTAGGTAACGTAAGATATGCT,-0.203,0.152,0.434,-0.168,0.0123,2.91,0.311,-0.189
CTCGAAAGGTCGGTTGAGGTGAGCATACGGATAA,2.57,3.04,2.99,0.598,2.33,5.04,1.56,0.64
ATCGCTAGGTAACCAAGTTCAGTGAATGCCGAAC,0.915,0.229,0.277,0.0688,0.062,0.934,-0.378,1.7
TGAATGAGGATAAAGATCAGGGAACGTGGCGTCG,-0.895,0.0209,0.399,-0.871,-0.0726,1.33,0.0902,-0.316
CCGGACAGGTGAGAAGGTAACTCAGCCTCGATTA,0.613,0.4,0.787,-0.0237,0.117,0.16,0.35,-0.222
CCTACTTGGCCATTCAGAGGTCATTGATCATATG,3.93,3.64,2.6,1.92,3.73,3.21,1.66,3.32
TCTTGTAGCTCAACAGGAGGTTAAGAAAGATCGA,-0.0225,0.173,0.0214,-0.206,0.559,0.491,-1.06,-0.327
CCGACTGGGGCAATGTTACCATAACGCACAGCCA,-0.131,0.0448,0.359,-0.0343,-0.0938,-0.53,-0.342,-0.569
AGAACGAGGTTATTAAGATCAGGGAATTGCGGTC,0.861,0.912,0.734,1.68,1.82,1.65,0.227,1.33
TCATATAGGTAGAAGGTGAAAGTCGGTGTGGTAA,1.02,0.662,0.283,2.05,1.18,0.699,0.397,0.453
GCTGCTAGGTCAACTGATGGTAAGCTAAAGCTCG,2.98,4.25,4.92,1.14,2.73,2.9,0.776,-0.0201
CGTCCAAGGTCAAAGGTCAGTGCAGAGATGACGG,5.5,8.65,8.11,4.2,10,4.76,3.26,4.12
CCAACTGGGCCAAGGTCATTGATCAGTCAAAGCA,3.25,3.49,2.52,1.67,3.17,3.45,2.23,2.57
